Screening data from PubChem.
This is a sample that favours compounds with a hit; in the whole collection about 16% have one here.
TDP1 block = qHTS Assay for Inhibitors of Tyrosyl-DNA Phosphodiesterase (TDP1). Tyrosyl-DNA phosphodiesterase 1 (Homo sapiens), Q9NUW8. 350,000 tested, 0.28% active. recombinant TDP1, AlphaScreen DNA substrate cleavage. Potency, µM (titrated, usually from 130 µM), inactives show at the highest dose activity change, negative = inhibition, hits mostly inhibitors; also: potency is read from the fitted curve at half-maximal effect; % is scaled to controls: 0 for no effect and ±100 for the full control effect; nearly all actives have a fitted effect of over 40% in size
Target sequence (Q9NUW8 whole entry, looked up): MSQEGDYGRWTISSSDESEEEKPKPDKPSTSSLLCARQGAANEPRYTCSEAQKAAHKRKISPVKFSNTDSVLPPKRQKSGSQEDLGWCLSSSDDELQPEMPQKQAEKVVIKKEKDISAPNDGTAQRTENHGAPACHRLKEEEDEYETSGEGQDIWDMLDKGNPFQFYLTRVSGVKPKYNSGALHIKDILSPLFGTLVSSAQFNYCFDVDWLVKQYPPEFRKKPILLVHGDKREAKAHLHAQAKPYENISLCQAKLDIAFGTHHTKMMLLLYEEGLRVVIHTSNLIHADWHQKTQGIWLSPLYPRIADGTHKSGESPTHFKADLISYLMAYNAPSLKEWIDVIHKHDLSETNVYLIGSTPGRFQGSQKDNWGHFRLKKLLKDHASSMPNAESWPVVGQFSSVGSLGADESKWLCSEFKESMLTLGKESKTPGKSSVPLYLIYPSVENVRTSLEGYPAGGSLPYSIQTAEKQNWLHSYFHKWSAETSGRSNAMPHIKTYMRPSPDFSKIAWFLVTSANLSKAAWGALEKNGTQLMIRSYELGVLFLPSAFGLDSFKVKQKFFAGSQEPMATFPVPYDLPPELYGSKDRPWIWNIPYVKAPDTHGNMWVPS
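AlphaScreen read-out: signal falls as enzyme removes the 3' tyrosine-FITC from a 5'-biotinylated DNA oligo (15 nM, 5 min, RT). Enzyme was E. coli-made recombinant Tdp1 at 1 nM, exposed to compound for 15 min beforehand; beads 10 ug/ml, 10 min.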
DT40 TDP1 no CPT = qHTS for Inhibitors of human tyrosyl-DNA phosphodiesterase 1 (TDP1): qHTS in cells in absence of CPT; DT40 Tdp1-/- hTDP1 cells, no CPT, ATP luminescence, 48 h; Potency, µM (top dose mostly 46.2 µM), inactives show top-dose activity change, negative = growth inhibition, actives largely listed as inhibitors; 420,000 tested, 15% active; also: potency is read from the fitted curve at half-maximal effect; % is scaled to controls: 0 for no effect and ±100 for the full control effect; nearly all actives have a fitted effect of over 55% in size
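Readout: luminescence from CellTiter-Glo after 30 min in the dark at RT. Cells: DT40 Tdp1-/- with stable hTDP1, 400/well. Exposure: compounds alone, ≥48 hr, 37 °C.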
uPA surface inh = qHTS for Inhibitors of Cell Surface uPA Generation; cell surface uPA generation assay, qHTS; Potency, µM (highest dose often 38.3 µM), without a hit: at the highest dose activity change, negative = inhibition, usual class: inhibitors; 330,000 tested, 0.31% active; active = well fitted inhibition curve with a large enough effect; inconclusive = small, poorly fitted or top-dose-only effect; inactive = no such curve, though single readings can be large or run the other way; tested in mouse RAW 264.7 cells; also: potency is read from the fitted curve at half-maximal effect; % is scaled to controls: 0 for no effect and ±100 for the full control effect; nearly all actives have a fitted effect of over 55% in size
DT40 TDP1 CPT = qHTS for Inhibitors of human tyrosyl-DNA phosphodiesterase 1 (TDP1): qHTS in cells in presence of CPT; chicken DT40 Tdp1-/-;hTDP1 cells + 20 nM CPT, ATP luminescence, 48 h; Potency, µM (top dose mostly 46.2 µM), inactives show at the top dose activity change, negative = growth inhibition, actives largely listed as inhibitors; 420,000 tested, 12% active; AID 686979, 2013; also: potency is read from the fitted curve at half-maximal effect; % is scaled to controls: 0 for no effect and ±100 for the full control effect; nearly all actives have a fitted effect of over 55% in size
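Cell growth measured by CellTiter-Glo luminescence after a minimum 48 h, 37 C compound exposure with 20 nM CPT in Tdp1-knockout DT40 cells stably expressing hTDP1, seeded 400/well; qHTS titration format.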
miR-21 reporter = qHTS Assay for Modulators of miRNAs and/orActivators of miR-21. HeLa miR-21 FLuc reporter, luciferase, 48 h. 340,000 tested, under 10 active. Potency, µM (doses to about 38.3 µM), inactives show at the top dose activity change, positive = activation, most hits filed as activators. AID 2288, 2010;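 also: % of control where 0% means no effect; miR-21 action dims this reporter so a rising signal means less miR-21 action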
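HeLa cells endogenously expressing miR-21, stably carrying CMV-driven firefly luciferase with a downstream miR-21 binding site, 2000 cells/well. Titrations up to approximately 40 uM, 48 hours; luciferase luminescence read.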
Numbers without * were called inactive; ? = inconclusive; nt = no result shown; ! = not active in a repeat; [ ] = dose if it differs, or a comment. Unless noted, calls follow the shape of the dose curve; as a rule, active = well fitted curve in the direction sought with a large enough effect; inconclusive = small, poorly fitted or top-dose-only effect, or another doubt; inactive = no such curve, though single readings can be large; an effect the other way counts as inactive or inconclusive.

SMILES	TDP1 block	DT40 TDP1 no CPT	uPA surface inh	DT40 TDP1 CPT	miR-21 reporter
O=C(COc1coc(CN2CCN(c3cccc(Cl)c3)CC2)cc1=O)NC1CCCC1	0.3%	14.6µM*	-9.5%	?	nt
Cc1ccc(-c2nnc(Nc3ccc(Cl)cc3)c3ccccc23)cc1S(=O)(=O)N1CCOCC1	0.4%[12.3 µM]	3.66µM*	nt	13µM*	3.2%
COC(=O)[C@]1(Cc2ccccc2)N[C@H](CN(C)S(=O)(=O)c2ccc(-c3ccccc3)cc2)[C@@H]2C(=O)N(C)C(=O)[C@@H]21	1.5%	20.6µM*	13.9%	25.9µM*	nt
CC(C)NC(=O)c1cc(-c2cccs2)nc2ccccc12	nt	0.1%	-8.3%	1.0%	5.1%
O=S(=O)(NCc1ccc2c(c1)OCO2)c1ccc(Cl)s1	-0.7%	-2.2%	0.0%	-12.0%	-12.8%
CCOC(=O)c1c(NC(=O)CSc2nnc(C)o2)sc(C)c1C	nt	25.6%	-16.0%	-2.8%	-7.1%
COc1ccc2c3n([n+]([O-])c2c1)CCN=C3c1cc(Cl)c(N)c(Cl)c1	5.5%	?	-6.8%	?	nt
Cc1ccc(NC(=O)Cn2nc(C(F)(F)F)c3c2CCCC3)cc1	-4.2%	-11.7%	nt	-23.5%	4.6%
CN1CCC(=C2c3ccccc3C=Cc3ccccc32)CC1	5.8%	26.6µM*!	13.9%	29.9µM*!	21.3%
CCOc1ccc(Cl)cc1-c1cc(C(=O)NCc2cccc(C(F)(F)F)c2)[nH]n1	nt	13µM*	nt	10.3µM*	nt
CCOC1=C2[C@H](c3ccc(CC)cc3)N(S(=O)(=O)c3ccc(C)cc3)C[C@H]2C(C#N)(C#N)C(C#N)(C#N)C1	nt	3.26µM*	nt	3.66µM*	nt
Cc1nc(N2CCN(c3ccccn3)CC2)c2c(C)c(C(=O)N3CCN(c4cccc(Cl)c4)CC3)sc2n1	9.2%	20.6µM*	-1.8%	14.6µM*	-0.4%
O=C(Nc1ccc(OCC(=O)N2CCC(Cc3ccccc3)CC2)cc1)c1ccco1	9.6%	29.1µM*	-7.2%	20.6µM*	8.5%
COc1cccc(NC(=O)COC(=O)COc2cccc3c2OC(C)(C)C3)c1	5.6%	-8.6%	4.0%	-15.5%	2.1%
COCCNc1ncnc2c1ncn2[C@H]1CN(Cc2cc(OC)c(OC)c(OC)c2)C[C@@H](CO)O1	nt	-5.2%	nt	-9.1%	nt
Cn1nc(-c2ccc(C(=O)N3CCN(Cc4ccccc4)CC3)cc2)c2ccccc2c1=O	5.3%	18.4µM*	-8.9%	23.1µM*	17.2%
CN(C(=O)COC(=O)/C=C/c1ccc(F)cc1)c1c(N)n(Cc2ccccc2)c(=O)[nH]c1=O	nt	?	5.9%	?	nt
Fc1cc(F)cc(Nc2nc(NC3CCCC3)nc(C3CO3)n2)c1 (stereo not drawn)	2.4%	nt	nt	nt	nt
COC(=O)c1ccc(NC(=O)CN(Cc2ccccc2)S(=O)(=O)c2ccc(Cl)cc2)cc1	nt	?	nt	?	28.1%
CN(C)CCNC(=O)c1ccc(Cl)s1	2.6%	-0.9%	nt	-6.2%	-9.1%
CC(=O)Nc1ccc(NC(=O)c2ccc(N(Cc3ccccc3C)S(C)(=O)=O)cc2)cc1	nt	?	3.0%	?	nt
CCc1ccc2oc(C(=O)N(Cc3ccc(N(C)C)cc3)Cc3ccco3)c(C)c2c1	14.7%	16.4µM*	nt	0.731µM*	-4.7%
Cc1ccc(-c2cc(C(=O)N/N=C/c3c(C)nn(-c4ccccc4)c3C)n[nH]2)s1	5.7%	0.82µM*	?	0.651µM*	14.4%
Cc1ccc(C)c(Nc2cc(C)nc(-c3ccccc3O)n2)c1	nt	5.8µM*	7.08µM*	6.51µM*	18.6%
CCCCS(=O)(=O)N1CCCC(C(=O)N2CCOCC2)C1 (stereo not drawn)	nt	-24.8%	13.6%	-1.4%	4.6%
COc1cc(CN2CCN(C(=O)c3ccc(-c4ccccc4)cc3)CC2)cc(OC)c1OC	-2.8%	25.9µM*	-4.1%	20.6µM*	-29.6%
